The structures appear in SMILES notation. This is part of a sample that, as a whole, favours compounds with a hit. Of some 83,000 tested, about 20% had one in any assay.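 Note: values are percent growth. 100 is the growth of untreated cells, values between 100 and 0 indicate rising inhibition; between -100 and 0 indicates cell death.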 Values without a mark were called inactive. Active and inactive are the calls of the source. Rule for the calls: active = growth percent below 10; inactive = the rest.

This assay relates to HL-60(TB) leukemia. The assay can be described thus: NCI-60 one-dose screen, 48 h (100 = growth as untreated, 0 = no growth, -100 = all killed). The settings on record: 10 µM unless noted.
Consider `O=C1C=CC(=O)c2c(O)c(CO)c(CO)c(O)c21`, for which the growth was 64.2%.
With `Cc1ccc2oc(=O)cc(/C(=C3/C=CC=N3)c3ccc[nH]3)c2c1` the figure was -13.6% (active); with `CCOc1cccc(/C=N/NC(=O)c2ccccc2Nc2ccnc(C(F)(F)F)c2)c1O`, -4.47% (active).
With `ClC1=C(Cl)C(Cl)=C(Cl)C1=Cc1ccccc1`, the growth was -8.87% (active).
With `Cc1nc2ccccc2c(/C=C/c2ccc(F)cc2)c1C(N)=O` the figure was 81.1%.
Next, `CSc1nc(NCc2ccccc2)c(C#N)c(-c2cccc([N+](=O)[O-])c2)n1`: 107%; `Cc1ccc(S(=O)(=O)OC[C@@]2(C)CC[C@]3(C)CC[C@]4(C)C(=C3C2)C=C[C@@H]2[C@@]3(C)CCCNC(C)(C)[C@@H]3CC[C@]24C)cc1`: -58.4% (active); `COc1cc(NC(=O)CSc2nc3ccc(C)cc3c(=O)n2-c2ccccc2)cc(OC)c1OC`: 89.1%.
With `COc1ccc2c3ccnc(C(F)(F)F)c3n(CCCCN)c2c1`, the growth was 53.8%.
For the compound `Fc1c[c-]c(-c2ccccn2)c(F)c1.[CH3-].[Pt+2].c1ccc(P(C[PH+](c2ccccc2)c2ccccc2)c2ccccc2)cc1`, the growth was -24.2% (active).
For `[2H]C1([2H])CCN(C(=O)C2CC2)c2cc(NS(=O)(=O)c3ccc(-c4cccc(C(N)=O)c4)cc3)ccc21`, the growth is -0.857% (active).
With `O=C1c2ccccc2C(=O)N1CCCCNc1ccccc1` the figure was 5.16% (active); with `CCOC(=O)C1=C(c2ccccc2)N=C2SC=C(c3ccc(Cl)cc3)N2C1c1ccc(Cl)cc1` (stereo not drawn), 52.6%; with `C#C[C@]1(O)CC[C@H]2[C@@H]3CC=C4c5sc(-c6cccc(Br)c6)nc5CC[C@]4(C)[C@H]3CC[C@@]21C`, 77.9%.
On to `COc1cc(-c2c(C#N)c(-c3cccs3)nc3c2c(-c2ccccc2)nn3-c2ccccc2)ccc1O`, for which the growth was 99.3%.
Take `O=C(Cc1nc2cc(Cl)c(Cl)cc2nc1CC(=O)c1cccnc1)c1cccnc1`: the growth is 39.6%.
Take `c1ccc([C@H]2CN3CCSC3=N2)cc1`: the growth was 99.1%.
With `O=C(COc1cc(O)c2c(=O)cc(-c3ccccc3)oc2c1)Nc1ccccc1`, the growth was 74.5%.
Regarding `O=C(O)c1cccc2oc(-c3ccccc3O)nc12`, the growth is 49.8%.
Regarding `[2H]C([2H])([2H])Oc1c(F)cccc1/C=C/C(=O)/C=C(O)/C=C/c1cccc(F)c1OC([2H])([2H])[2H]`, the growth was 88.5%.
With `Cc1[nH]c(-c2cc(N)ccc2Cl)c2c1C(=O)CCCC2` the figure was -14.4% (active).
As to `Nc1c(C(=O)Nc2ccccc2)sc2nc3c(cc12)CN(Cc1ccccc1)CC3`, the growth is 83%.
As for `Cc1c(-c2cnc3ccc(Cl)cc3c2C(=O)O)nnn1-c1ccc(Cl)cc1`, the growth was 96.2%.

Source of the values: PubChem BioAssay (NCI).
